Measured values taken from PubChem BioAssay (NCATS).
Where “and” joins values, the source holds several entries; their conditions need not be identical. Equal entries are not always repeated. Records with an inconclusive call do not appear. Calls of active or inactive are those of the source. Unless noted, calls follow the shape of the dose curve; as a rule, active = well fitted curve in the direction sought with a large enough effect; inconclusive = small, poorly fitted or top-dose-only effect, or another doubt; inactive = no such curve, though single readings can be large; an effect the other way counts as inactive or inconclusive.

How the values were obtained:
[1] = Cell Viability - HepG2 (AID 433; calls by dose curve;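 also: potency is read from the fitted curve at half-maximal effect; potency for ATP loss meaning cytotoxicity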); settings: qHTS
Summary of the method: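 Read-out is luciferase-based quantitation of cellular ATP as a measure of viable HepG2 cells after 40 h treatment at 37 °C. Signal decrease is scaled between DMSO-only and 100 uM tamoxifen controls, with AC50 fitted by the Hill equation.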

[2] = Cell Viability - MRC5 (AID 434; calls by dose curve;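 also: potency is read from the fitted curve at half-maximal effect; cells exposed to compound for 40 hours at 37 °C; potency reflects cytotoxicity seen as loss of intracellular ATP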); settings: MRC5 lung fibroblast viability, qHTS
Summary of the method: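 ATP luminescence read-out (CellTiter-Glo, 20 min RT) after 40 hr, 37 °C compound exposure of 1500 MRC5 cells/well. Data normalized to DMSO (basal) and 100 uM tamoxifen (100% inhibition); AC50 from standard Hill equation.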

[3] = Cell Viability - SK-N-SH (AID 435; calls by dose curve;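 also: potency is read from the fitted curve at half-maximal effect; compound exposure lasted 40 h at 37 °C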); settings: SK-N-SH neuroblastoma cell viability qHTS
Summary of the method: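 Luminescent ATP signal served as the viability read-out after 40 hours of compound treatment of human neuroblastoma SK-N-SH cells. Concentration-response data, scaled between DMSO and 100 uM tamoxifen, gave AC50 values by standard Hill modeling.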

[4] = Cell Viability - HUV-EC-C (AID 542); settings: HUV-EC-C endothelial cell viability, qHTS; series mostly up to 92.2 µM; also: % is scaled to controls: 0 for no effect and ±100 for the full control effect; nearly all actives have a fitted effect of over 35% in size
Summary of the method: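 Luminescent ATP read-out (CellTiter-Glo, 20 min room temperature) after 40 hr compound treatment of HUV-EC-C cells at 37 °C. Concentration-response data fitted with the standard Hill equation to give AC50; tamoxifen and doxorubicin served as positive controls.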

[5] = Cell Viability - Renal Proximal Tubule (AID 545); settings: renal proximal tubule cells viability; at 91.7 µM (top of the series), primary cells of rat origin unless noted; also: nearly all actives have a fitted effect of over 40% in size
Summary of the method: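 Luminescent ATP signal (CellTiter-Glo) served as the viability read-out after 40 hr compound exposure of freshly isolated rat proximal tubule cells at 37 °C. Concentration-dependent ATP loss was fitted with the Hill equation to give AC50.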

[6] = Cell Viability - Mesenchymal (AID 546); settings: mesenchymal cells viability, qHTS; series mostly up to 91.7 µM;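 also: cells exposed to compound for 40 hours before reading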
Summary of the method: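 Human renal mesenchymal cells (glomerulus-derived), 1000 cells/well, 5 hr 37 °C pre-incubation; compound 40 hr, 37 °C; CellTiter-Glo, 20 min RT; luminescence; AC50 via Hill equation.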

[7] = Cellular Toxicity (caspase-3) Jurkat (AID 655); settings: Jurkat caspase-3 activation, luminescence, DMSO = 0%, tamoxifen = 100%; at 92.2 µM (top of the series);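 also: cells exposed to compound for 16 h at 37 °C before reading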
Summary of the method: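 5000 Jurkat cells/well; compound 16 hr, 37 °C; Caspase-Glo 3/7 added, 20 min RT; luminescence read. Norm: DMSO = 0%, tamoxifen 100 uM = 100%. AC50, Hill model.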

[8] = Cellular Toxicity (caspase-3) HUV-EC-C (AID 656); settings: HUV-EC-C cells, caspase-3 activation (apoptosis), vehicle = 0, 100 µM tamoxifen = 100%; series mostly up to 92.2 µM
Summary of the method: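 qHTS; HUV-EC-C, 1000 cells/well; 5 hr settle, 16 hr cmpd, 37°C; Caspase-Glo 3/7, 20 min RT; luminescence. Norm: DMSO = 0%, tamoxifen 100 uM = 100%. Hill-fit AC50.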

[9] = Cellular Toxicity (caspase-3) SHSY5Y (AID 657); settings: SH-SY5Y caspase-3 activation, DMSO zero, 10 µM staurosporine = 100%; series mostly up to 91.7 µM;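 also: cells exposed to compound for 16 hours at 37 °C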
Summary of the method: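 qHTS, SH-SY5Y, 1500 cells/well, 5 h pre-incubation 37 °C; compound 16 h 37 °C; Caspase-Glo 3/7 1 h RT; luminescence. Norm.: DMSO = 0, 10 uM staurosporine = 100%. Hill fit → AC50.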

[10] = Cellular Toxicity (caspase-3) BJ (AID 658); settings: BJ fibroblasts, luminescence, normalized: DMSO 0%, staurosporine 100%; series mostly up to 91.7 µM;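 also: cells exposed to compound for 16 hours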
Summary of the method: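 qHTS, BJ fibroblasts, 1000 cells/well; 5 hr preincubation, 16 hr compound, 37 °C; Caspase-Glo 3/7 reagent, 1 hr RT; luminescence. DMSO = 0%, 10 uM staurosporine = 100%. Hill-equation AC50.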

[11] = Cellular Toxicity (caspase-3) MRC-5 (AID 659); settings: MRC-5 cells, luminescence, normalized: DMSO 0%, 10 µM staurosporine 100%; series mostly up to 91.7 µM
Summary of the method: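 MRC-5 fibroblasts, 1500/well; 16 h cpd, 37 °C; Caspase-Glo 3/7, 1 h RT; lumi read. Norm: DMSO = 0%, 10 uM staurosporine = 100%. Hill-fit AC50 from qHTS conc-response.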

[12] = Cellular Toxicity (caspase-3) Mesangial (AID 660); settings: mesangial cells, normalized: DMSO 0%, 100 µM tamoxifen 100%; series mostly up to 91.7 µM;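 also: combined caspase 3 and 7 activity read by Caspase-Glo luminescence; cells exposed to compound for 16 h before the caspase read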
Summary of the method: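 Luminescent Caspase-Glo 3/7 readout (aminoluciferin substrate cleavage, 20 min RT) after 16 h compound exposure at 37 °C of normal human mesangial cells. Signal increase normalized between DMSO basal and 100 uM tamoxifen; Hill-equation AC50.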

[13] = Cellular Toxicity (caspase-3) SK-N-SH (AID 661); settings: SK-N-SH caspase-3 activation, qHTS, DMSO as zero, staurosporine as full; series mostly up to 91.7 µM;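 also: cells exposed to compound for 16 hours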
Summary of the method: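 Luminescent Caspase-Glo 3/7 read-out after 16 hr compound exposure of SK-N-SH neuroblastoma cells at 37 °C. Signal increase normalized to DMSO (basal) and 10 uM staurosporine (100%); AC50 from Hill equation fits of qHTS concentration-response data.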

[14] = Cellular Toxicity (caspase-3) H-4-II-E (AID 663); settings: H-4-II-E rat hepatoma, scaled: DMSO 0%, 100 µM tamoxifen 100%; series mostly up to 92.2 µM;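 also: cells exposed to compound for 16 hr before readout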
Summary of the method: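 H-4-II-E rat hepatoma, 1500 cells/well, 5 hr settle at 37 °C; compound 16 hr, 37 °C, complete medium; Caspase-Glo 3/7, 20 min RT; luminescence. DMSO = 0%, 100 uM tamoxifen = 100%; Hill-equation AC50.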

[15] = Cellular Toxicity (caspase-3) Renal Proximal Tubule (AID 667); settings: renal proximal tubule cells; at 91.7 µM (top of the series), primary cells freshly taken from rat, solvent-only wells 0%, staurosporine 100% unless noted;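 also: cells exposed to compound for 16 hours at 37 °C before detection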
Summary of the method: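 AC50 derived by standard Hill fit of concentration-response data, normalized between DMSO basal and 10 uM staurosporine as 100% stimulation. Cells: primary rat kidney proximal tubule, 16 h treatment at 37 °C.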

[16] = MultiTox-Fluor Cytotoxicity Assay - LYMP1-001 - Dead Cells (AID 946); settings: LYMP1-001 lymphoblastoid cells, dead-cell protease fluorescence; series mostly up to 92.2 µM
Summary of the method: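 Seed 2500 LYMP1-001 cells/well, incubate 5 hr at 37 C; add compound, 16 hr at 37 C; add MultiTox-Fluor reagent, 60 min RT; read dead-cell fluorescence Ex/Em=485/520. Normalize to DMSO and 15 uM tetraoctylammonium bromide.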

[17] = Cell Viability - LYMP1-002 - Assay at 16 hr (AID 948); settings: LYMP1-002 lymphoblastoid cell viability; series mostly up to 92.2 µM;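 also: 0% = DMSO alone and full effect = 92 µM tetraoctylammonium bromide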
Summary of the method: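 Seed 2500 LYMP1-002 cells per well in complete medium and hold 5 hr at 37 C. Add compound across a concentration series and incubate 16 hr at 37 C. Add CellTiter-Glo, wait 30 min at room temperature, read luminescence.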

[18] = MultiTox-Fluor Cytotoxicity Assay - LYMP1-003 - Dead Cells (AID 961); settings: LYMP1-003 lymphoblastoid cells, dead-cell protease fluorescence; series mostly up to 92.2 µM; also: nearly all actives have a fitted effect of over 70% in size
Summary of the method: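 LYMP1-003 lymphoblastoid, 2500 cells/well, 5 hr settle then 16 hr cpd at 37 C; MultiTox-Fluor reagent 60 min RT; Ex/Em 485/520 dead-cell signal; norm. DMSO = 0%, 15 uM tetraoctylammonium bromide = 100%; Hill AC50.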

[19] = qHTS assay for cell viability of HEK293 cells (AID 743288); settings: ATP luminescence (CellTiter-Glo), 18 h; max response: active compounds read low; also: % is scaled to controls: 0 for no effect and ±100 for the full control effect; nearly all actives have a fitted effect of over 50% in size
Summary of the method: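 Viable-cell counts were inferred from luciferase-based ATP content in HEK293 cells seeded at 2,000/well, pre-incubated ≥5 h, then dosed with DMSO-solubilised compounds for 18 h at 37 C.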

[20] = qHTS assay for cell viability of the p53RE-bla HCT-116 cell line (AID 743292); settings: p53RE-bla HCT-116 viability, ATP luminescence, 16 h; series mostly up to 95 µM; also: % is scaled to controls: 0 for no effect and ±100 for the full control effect; nearly all actives have a fitted effect of over 55% in size
Summary of the method: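 Readout: CellTiter-Glo luminescence after 30 min RT. Treatment: compounds in DMSO, 16 h, 37 C. Cells: CellSensor p53RE-bla HCT-116, 4,000/well, preincubated 5 h.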

c1nc[nH]n1
inactive: Potency [1] > 92 µM | Potency [2] > 92 µM | Potency [3] > 92 µM | Potency [4] | activity change, negative = cytotoxicity [5] -1.05% | outcome [6] | caspase-3 activation [7] 0.542% | outcome [8] | outcome [9] | outcome [10] | outcome [11] | outcome [12] | outcome [13] | outcome [14] | caspase-3 activation [15] 6.18% | Potency [16] | Potency [17] | Potency [18] | max response [19] -0.284% | Potency [20]

CC(C)(C)OOC(C)(C)C
inactive: Potency [1] > 92 µM | Potency [2] > 92 µM | Potency [3] > 92 µM | Potency [4] | activity change, negative = cytotoxicity [5] -8.32% | outcome [6] | caspase-3 activation [7] 0.243% | outcome [8] | outcome [9] | outcome [10] | outcome [11] | outcome [12] | outcome [13] | outcome [14] | caspase-3 activation [15] 11.1% | Potency [16] | Potency [17] | Potency [18] | max response [19] 1.9% | Potency [20]

NC(=S)Nc1ccccc1
inactive: Potency [1] > 92 µM | Potency [2] > 92 µM | Potency [3] > 92 µM | Potency [4] | activity change, negative = cytotoxicity [5] -4.19% [at 91.7 µM] and 2.38% [at 91.7 µM] | outcome [6] | caspase-3 activation [7] 1.95% and -1.01% | outcome [8] | outcome [9] | outcome [10] | outcome [11] | outcome [12] | outcome [13] | outcome [14] | caspase-3 activation [15] 12.5% [at 91.7 µM] and -6.92% [at 91.7 µM] | Potency [16] | Potency [17] | Potency [18] | max response [19] -1.42% and -0.575% and -4.82% | Potency [20]
